Laboratory results from the supplement of paper PMC4466140.

Legend:
Assay in all cases: SPOT peptide array binding signal intensity (averaged, normalized) (arbitrary units (background-subtracted, floor 0; scale differs between SH3 domains)); higher = stronger binding of the SH3 domain to the peptide
[1] = target: AgAbp1
In short: (§1)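 To measure binding, SH3 domains from four yeast species were fused to GST, expressed in E. coli BL21(DE3) and purified on glutathione Sepharose. Each domain was incubated at 10 μg/ml overnight at 4°C on cellulose membranes with synthetic 15-mer peptides whose cysteines were replaced by serines. Anti-GST antibody, an HRP anti-mouse secondary and luminol were used for detection, and images were quantified with Genespotter. Reported binding signal is normalized, background-subtracted spot intensity averaged over replicates, in arbitrary units that differ between domains.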

[2] = target: AgBbc1
In short: as §1

[3] = target: AgBem1-D1
In short: as §1

[4] = target: AgBzz1-D1
In short: as §1

[5] = target: AgBzz1-D2
In short: as §1

[6] = target: AgCyk3
In short: as §1

[7] = target: AgFus1
In short: as §1

[8] = target: AgHof1
In short: as §1

[9] = target: AgHse1
In short: as §1

[10] = target: AgLsb1
In short: as §1

[11] = target: AgLsb4
In short: as §1

[12] = target: AgMyo5
In short: as §1

[13] = target: AgNbp2
In short: as §1

[14] = target: AgRvs167
In short: as §1

[15] = target: AgSho1
In short: as §1

[16] = target: AgSla1-D1-D2
In short: as §1

[17] = target: AgSla1-D3
In short: as §1

[18] = target: CaAbp1-D1
In short: as §1

[19] = target: CaAbp1-D2
In short: as §1

[20] = target: CaBbc1
In short: as §1

[21] = target: CaBem1-D1
In short: as §1

[22] = target: CaBzz1-D1
In short: as §1

[23] = target: CaBzz1-D2
In short: as §1

[24] = target: CaCyk3
In short: as §1

[25] = target: CaFus1
In short: as §1

[26] = target: CaHof1
In short: as §1

[27] = target: CaHse1
In short: as §1

[28] = target: CaLsb1
In short: as §1

[29] = target: CaLsb4
In short: as §1

[30] = target: CaMyo5
In short: as §1

[31] = target: CaNbp2
In short: as §1

[32] = target: CaRvs167
In short: as §1

[33] = target: CaRvs167-3
In short: as §1

[34] = target: CaSho1
In short: as §1

[35] = target: CaSla1-D1-D2
In short: as §1

[36] = target: CaSla1-D3
In short: as §1

[37] = target: ScAbp1
In short: as §1

[38] = target: ScBbc1
In short: as §1

[39] = target: ScBem1-D1
In short: as §1

[40] = target: ScBzz1-D1
In short: as §1

[41] = target: ScBzz1-D2
In short: as §1

[42] = target: ScCyk3
In short: as §1

[43] = target: ScFus1
In short: as §1

[44] = target: ScHof1
In short: as §1

[45] = target: ScHse1
In short: as §1

[46] = target: ScLsb1
In short: as §1

[47] = target: ScLsb2
In short: as §1

[48] = target: ScLsb3
In short: as §1

[49] = target: ScLsb4
In short: as §1

[50] = target: ScMyo3
In short: as §1

[51] = target: ScMyo5
In short: as §1

[52] = target: ScNbp2
In short: as §1

[53] = target: ScPex13
In short: as §1

[54] = target: ScRvs167
In short: as §1

[55] = target: ScSho1
In short: as §1

[56] = target: ScSla1-D1-D2
In short: as §1

[57] = target: ScSla1-D3
In short: as §1

[58] = target: SpAbp1-D1
In short: as §1

[59] = target: SpBbc1
In short: as §1

[60] = target: SpBzz1-D1
In short: as §1

[61] = target: SpBzz1-D2
In short: as §1

[62] = target: SpCyk3
In short: as §1

[63] = target: SpHof1
In short: as §1

[64] = target: SpHof1-2
In short: as §1

[65] = target: SpHof1-3
In short: as §1

[66] = target: SpHse1
In short: as §1

[67] = target: SpLsb1
In short: as §1

[68] = target: SpLsb4
In short: as §1

[69] = target: SpMyo1
In short: as §1

[70] = target: SpNbp2
In short: as §1

[71] = target: SpPex13
In short: as §1

[72] = target: SpRvs167
In short: as §1

[73] = target: SpSla1-D1-D2
In short: as §1

[74] = target: SpSla1-D3
In short: as §1

B1: unnamed (peptide)
chain: QLLNPNRRAPRRPLS
B1 was tested, and the “SPOT peptide array binding signal intensity” value [1] was 104, the “SPOT peptide array binding signal intensity” value [2] was 451 and the “SPOT peptide array binding signal intensity” value [3] was 328. The “SPOT peptide array binding signal intensity” value [4] was 59, the “SPOT peptide array binding signal intensity” value [5] was 45 and the “SPOT peptide array binding signal intensity” value [6] was 2. The “SPOT peptide array binding signal intensity” value [7] was 158, the “SPOT peptide array binding signal intensity” value [8] was 89.8 and the “SPOT peptide array binding signal intensity” value [9] was 144. The “SPOT peptide array binding signal intensity” value [10] was 9.25, the “SPOT peptide array binding signal intensity” value [11] was 25 and the “SPOT peptide array binding signal intensity” value [12] was 60.5. For the same binder, the “SPOT peptide array binding signal intensity” value [13] was 4130, the “SPOT peptide array binding signal intensity” value [14] was 2.83 and the “SPOT peptide array binding signal intensity” value [15] was 7. The “SPOT peptide array binding signal intensity” value [16] was 33, the “SPOT peptide array binding signal intensity” value [17] was 4 and the “SPOT peptide array binding signal intensity” value [18] was 608. For the same binder, the “SPOT peptide array binding signal intensity” value [19] was 495, the “SPOT peptide array binding signal intensity” value [20] was 1450 and the “SPOT peptide array binding signal intensity” value [21] was 122. The “SPOT peptide array binding signal intensity” value [22] was 220, the “SPOT peptide array binding signal intensity” value [23] was 135 and the “SPOT peptide array binding signal intensity” value [24] was 161. For the same binder, the “SPOT peptide array binding signal intensity” value [25] was 270, the “SPOT peptide array binding signal intensity” value [26] was 0.25 and the “SPOT peptide array binding signal intensity” value [27] was 13.5. The “SPOT peptide array binding signal intensity” value [28] was 0.25, the “SPOT peptide array binding signal intensity” value [29] was 95.5 and the “SPOT peptide array binding signal intensity” value [30] was 6.75. For the same binder, the “SPOT peptide array binding signal intensity” value [31] was 2950, the “SPOT peptide array binding signal intensity” value [32] was 28.8 and the “SPOT peptide array binding signal intensity” value [33] was 5.25. The “SPOT peptide array binding signal intensity” value [34] was 72, the “SPOT peptide array binding signal intensity” value [35] was 1270 and the “SPOT peptide array binding signal intensity” value [36] was 0.25. The “SPOT peptide array binding signal intensity” value [37] was 73, the “SPOT peptide array binding signal intensity” value [38] was 271 and the “SPOT peptide array binding signal intensity” value [39] was 45. The “SPOT peptide array binding signal intensity” value [40] was 56, the “SPOT peptide array binding signal intensity” value [41] was 30.5 and the “SPOT peptide array binding signal intensity” value [42] was 65. The “SPOT peptide array binding signal intensity” value [43] was 104, the “SPOT peptide array binding signal intensity” value [44] was at most 0 and the “SPOT peptide array binding signal intensity” value [45] was 779. The “SPOT peptide array binding signal intensity” value [46] was 37.2, the “SPOT peptide array binding signal intensity” value [47] was 370 and the “SPOT peptide array binding signal intensity” value [48] was 808. For the same binder, the “SPOT peptide array binding signal intensity” value [49] was 31, the “SPOT peptide array binding signal intensity” value [50] was 70.5 and the “SPOT peptide array binding signal intensity” value [51] was 122. For the same binder, the “SPOT peptide array binding signal intensity” value [52] was 6040, the “SPOT peptide array binding signal intensity” value [53] was 50.5 and the “SPOT peptide array binding signal intensity” value [54] was 93.5. The “SPOT peptide array binding signal intensity” value [55] was 271, the “SPOT peptide array binding signal intensity” value [56] was 247 and the “SPOT peptide array binding signal intensity” value [57] was 17.2. For the same binder, the “SPOT peptide array binding signal intensity” value [58] was 90, the “SPOT peptide array binding signal intensity” value [59] was 66.5 and the “SPOT peptide array binding signal intensity” value [60] was 370. The “SPOT peptide array binding signal intensity” value [61] was 130, the “SPOT peptide array binding signal intensity” value [62] was 6 and the “SPOT peptide array binding signal intensity” value [63] was 134. For the same binder, the “SPOT peptide array binding signal intensity” value [64] was 25, the “SPOT peptide array binding signal intensity” value [65] was 148 and the “SPOT peptide array binding signal intensity” value [66] was 178. The “SPOT peptide array binding signal intensity” value [67] was 61.5, the “SPOT peptide array binding signal intensity” value [68] was 1750 and the “SPOT peptide array binding signal intensity” value [69] was 390. The “SPOT peptide array binding signal intensity” value [70] was 440, the “SPOT peptide array binding signal intensity” value [71] was 20 and the “SPOT peptide array binding signal intensity” value [72] was 34. The “SPOT peptide array binding signal intensity” value [73] was 3 and the “SPOT peptide array binding signal intensity” value [74] was 2.
